Bioassay records: PubChem, National Center for Advancing Translational Sciences (NCATS)
This is one part of a sample in which hits are shown more often than they occur.
TSHR agonist: qHTS Assay for Agonists of the Thyroid Stimulating Hormone Receptor; Thyrotropin receptor (Homo sapiens), P16473; AID 926, 2007; hit rate 0.48% among 73,000; HEK293-CNG-TSHR cells (CNG channel as cAMP sensor), membrane potential dye, cAMP; Potency, µM (doses to about 57.1 µM), inactives show at the highest dose activation, hits mostly activators; active = well fitted activation curve with a large enough effect in the main read-out, with a control signal flat, not every such curve was filed as active; inconclusive = small, poorly fitted or top-dose-only effect, or a change in a side signal; inactive = no such curve, though single readings can be large or run the other way; % of control where 0% means no effect;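 note: the control signal comes from parental cells without the receptor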
Target sequence (P16473 whole entry, looked up): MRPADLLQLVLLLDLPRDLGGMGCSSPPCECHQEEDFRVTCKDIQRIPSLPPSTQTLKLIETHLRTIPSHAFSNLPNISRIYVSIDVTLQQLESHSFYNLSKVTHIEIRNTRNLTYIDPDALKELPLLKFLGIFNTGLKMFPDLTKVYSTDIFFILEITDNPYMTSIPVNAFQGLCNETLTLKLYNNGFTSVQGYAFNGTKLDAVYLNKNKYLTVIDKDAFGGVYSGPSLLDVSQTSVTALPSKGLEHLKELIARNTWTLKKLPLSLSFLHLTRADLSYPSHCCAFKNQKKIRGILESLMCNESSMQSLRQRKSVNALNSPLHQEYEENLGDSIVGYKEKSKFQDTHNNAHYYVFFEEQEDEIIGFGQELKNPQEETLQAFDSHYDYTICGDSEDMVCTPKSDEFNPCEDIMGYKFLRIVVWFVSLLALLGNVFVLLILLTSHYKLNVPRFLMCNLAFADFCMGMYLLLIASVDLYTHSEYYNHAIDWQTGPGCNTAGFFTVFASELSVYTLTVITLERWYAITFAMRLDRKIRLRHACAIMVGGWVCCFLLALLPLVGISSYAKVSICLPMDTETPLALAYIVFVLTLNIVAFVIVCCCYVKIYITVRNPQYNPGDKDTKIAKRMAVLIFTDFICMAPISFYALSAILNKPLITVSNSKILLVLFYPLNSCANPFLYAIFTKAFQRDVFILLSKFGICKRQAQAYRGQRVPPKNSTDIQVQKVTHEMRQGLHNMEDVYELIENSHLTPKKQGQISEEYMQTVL
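HEK 293 cells stably expressing TSHR and a modified CNG channel, with CNG-only parental cells as counterscreen, were preloaded 60 min at room temperature with membrane potential dye containing 100 uM RO 20-1724. Compound exposure was 30 min, and depolarization was read as fluorescence at 590 nm.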
Peg3 imprint: qHTS Assay for Compounds that Induce Erasure of Genomic Imprints | mouse ES Peg3-LacZ reporter, beta-gal luminescence, 40 h | Potency, µM (series often up to 60.7 µM), for the others: at the top dose activity change, positive = activation, actives largely listed as activators | hit rate 0.02% among 110,000 | AID 1948, 2009
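Readout: BetaGlo luminescence (5 min, room temp) for LacZ from the normally silent maternal Peg3 allele in female Peg3LacZ-Neo ES cells. Cells 300/well, 40 h, 37C, 5% CO2. Data normalized per plate to negative controls.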
HEK293 cAMP ctrl: qHTS Assay for Agonists of the Thyroid Stimulating Hormone Receptor: Activators of Intracellular cAMP Concentrations in Parental HEK 293 | parental HEK293 CNG cAMP sensor, membrane potential fluorescence | Potency, µM (top dose mostly 57.1 µM), for the others: at the highest dose activation, actives largely listed as activators | hit rate 2.5% among 73,000 | AID 938, 2007; note: % of control where 0% means no effect; nearly all actives have a fitted effect of over 55% in size
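Counterscreen for endogenous-receptor signalling: CNG-channel HEK 293 cells report cAMP rise by membrane depolarization. After 60 min dye equilibration with 100 uM RO 20-1724, compounds incubated 30 min before bottom-read fluorescence at 590 nm.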
* = called active by the depositor; ? = inconclusive; . = not tested or not shown; [ ] = another dose, or the depositor's remark. Unless noted, calls come from the whole dose curve; as a rule, active = well fitted activation curve with a large enough effect; inconclusive = small, poorly fitted or top-dose-only effect; inactive = no such curve, though single readings can be large or run the other way. Potency is the fitted concentration of half-maximal effect.

SMILES	TSHR agonist	Peg3 imprint	HEK293 cAMP ctrl
CCCc1n[nH]c2c1C(=O)C(C(=O)OC)C(C)(C)C2 (centres undefined)	-5%	1%	-3%
COc1ccc(C(c2nnnn2C2CCCC2)N2CCc3ccccc3C2)cc1OC (centres undefined)	?	-2%	7.9µM*
Cc1c(C(=O)N(C)C)sc2c1c(=O)n(-c1ccc(Cl)c(Cl)c1)c(=O)n2CC(=O)N1CCCCC1C (centres undefined)	.	3%[10.9 µM]	.
Cc1cc(NC(=O)C2CCN(S(=O)(=O)c3ccc(Br)s3)CC2)ccc1Br	.	-19%[10.9 µM]	.
CCOC(=O)c1ccc(NC(=O)Cn2c(=O)cc(C(F)(F)F)c3c(C)nn(C)c32)cc1	.	-3%[10.9 µM]	.
COc1ccc(N(C(=O)c2ccco2)S(=O)(=O)c2cc(OC)ccc2OC)cc1	?	-5%	16µM*
CN(Cc1ccco1)c1nc(-c2ccccc2C(F)(F)F)nc2ccccc12	?	-6%	10µM*
COc1ccc(S(=O)(=O)N(CC(=O)Nc2ccc3c(c2)OCO3)c2ccccc2OC)cc1	6.3µM*	-12%	27%
CCCN1C(=O)C(O)(CC(=O)c2ccc(OC)c(OC)c2)c2ccccc21 (centres undefined)	.	24%[10.9 µM]	.
O=C(CSc1nc2ccccc2c(=O)n1Cc1ccco1)NCc1ccccc1	?	-11%	25µM*
CC1=C(C(=O)Nc2ccccc2C)C(c2cccnc2)n2nc(SCc3ccccc3)nc2N1 (centres undefined)	.	-17%[10.9 µM]	.
COC(=O)[C@@]1(Cc2ccc(F)cc2)[C@H]2c3cc(C(=O)N(C)C)n(Cc4cc(C)n(C)n4)c3C[C@H]2CN1C(=O)c1ccccc1	?	-13%	?
COC(=O)c1cn(CC(=O)NC2CCCCC2)c2ccccc12	10%	.	2%
CC(=O)NC(CCS(C)(=O)=O)C(=O)Nc1ccc(C)c(F)c1 (centres undefined)	1%	-11%	4%
C=CCn1c(SCC(=O)NCc2ccc3c(c2)OCO3)nnc1C1CCCCC1	?	-15%	25µM*
Cc1c(-c2ccc(Cl)cc2)c(=O)oc2c(CN3CCOCC3)c(O)ccc12	.	11%[10.9 µM]	.
O=C(NCC(c1ccc2c(c1)OCO2)N1CCN(c2ccccc2)CC1)C(=O)Nc1ccc(F)cc1 (centres undefined)	.	13%[10.9 µM]	.
COc1ccccc1CNc1ncncc1-c1ccc(N(C)C)cc1	6.3µM*	-20%	-10%
O=C(NCc1ccc2c(c1)OCO2)C1CCN(c2ccc(S(=O)(=O)N3CCCC3)cc2)CC1	?	-16%	?
Cc1ccc(OCc2nc(C#N)c(NCc3ccc4c(c3)OCO4)o2)cc1	?	0%	16µM*
COc1ccc(N2CCN(C(=O)C(C)n3nc(C)c4sc5ccccc5c4c3=O)CC2)cc1 (centres undefined)	.	-31%[10.9 µM]	.
O=C(C1CC1)N1CCc2cc(Br)cc(S(=O)(=O)N3CCN(c4ccccc4)CC3)c21	.	5%[10.9 µM]	.
Cc1cc(-c2ccccc2)c(C#N)c(SCC(N)=O)n1	0%	2%	12%
Cc1ccc2oc(=O)n(Cc3ccccc3OC(C)C)c2c1	?	-13%	25µM*
COC(=O)c1ccccc1NC(=O)CN1CCC(n2nnc3cc(F)ccc32)CC1	?	-3%	25µM*
SMILES	TSHR agonist	Peg3 imprint	HEK293 cAMP ctrl
Cc1cc(C)n(-c2nc(NCC3CCCO3)c3c4c(sc3n2)COC(C)(C)C4)n1 (centres undefined)	?	-14%	25µM*
COCCOC(=O)C1=C(C)NC(=O)NC1c1cn(-c2ccccc2)nc1-c1cccs1 (centres undefined)	17%	-2%	1%
CN(C)CCCCNC(=O)c1ccc(-n2c(=O)c(=O)[nH]c3ccccc32)cc1	-5%	.	-17%
O=C(NCc1ccco1)C1CCN(C(=O)c2cc3sccc3n2Cc2ccc(F)cc2)CC1	20µM*	-22%	28%
C[C@@H]1CC[C@H]2[C@H](C)C3[C@H](C[C@H]4[C@@H]5CC=C6C[C@@H](O)CC[C@@]6(C)[C@@H]5C[C@@H](O)[C@]34C)N2C1 (some centres undefined)	.	-14%[10.9 µM]	.
COc1ccc(Cl)cc1S(=O)(=O)Nc1cccc(-c2ccc(N3CCOCC3)nn2)c1	.	-9%[10.9 µM]	.
COc1cccc(Cn2c(-c3nonc3N)nc3ccccc32)c1	?	12%	25µM*
CCCCOc1ccccc1Cn1c(=O)oc2ccc(C)cc21	?	-25%	16µM*
NC(=O)CCn1nc(-c2ccccc2)c2ccccc2c1=O	-8%	-2%	7%
CCCCN(CC)C(=O)Nc1ccc2c(c1)N(C)C(=O)c1ccccc1S2	.	-11%[10.9 µM]	.
CCNC(=O)CCSc1nnc(-c2ccc(O)cc2)o1	.	-7%[10.9 µM]	.
CCOC(=O)c1c(C)[nH]c(CCC(=O)Nc2ccc(C)c(F)c2)c1C	.	-1%[10.9 µM]	.
CCOC(=O)c1cc(OC(=O)c2ccccc2C)n(-c2ccccc2)n1	.	7%[10.9 µM]	.
CCc1ccc(NC(=O)CSc2ccc3nnc(CCNS(=O)(=O)c4ccc(OC)cc4)n3n2)cc1	.	-13%[10.9 µM]	.
COc1ccc(N2CCN(C(=O)COc3ccccc3C#N)CC2)cc1	.	29%[10.9 µM]	.
C=CCOC(=O)C(C(C)=O)C(NC(=O)OC)c1ccc2ccccc2c1 (centres undefined)	.	.	3%[11.4 µM]
O=C(CCC1N=C2c3ccccc3N=C(SCc3ccc(F)cc3)N2C1=O)NCc1ccco1 (centres undefined)	?	-18%	?
COc1cccc(CNC(=O)c2ccc3nc(-c4ccccc4)c(-c4ccccc4)nc3c2)c1OC	.	-15%[10.9 µM]	.
CCOC(=O)c1noc2ncnc(N3CCN(c4cccc(C(F)(F)F)c4)CC3)c12	.	-19%[10.9 µM]	.
CCCC(c1nnnn1Cc1cccs1)N1CCN(C2CCCC2)CC1 (centres undefined)	?	-14%	?
Cc1c(C(=O)Nc2cccc(-c3nc4ccccc4s3)c2)oc2ccccc12	.	10%[10.9 µM]	.
COC(=O)c1ccc(CSc2nc3ccccc3c(=O)n2Cc2ccco2)o1	?	-19%	7.9µM*
Cc1ccc(C)c(Cn2c(C(C)NC(=O)c3ccccc3)nc3ccccc32)c1 (centres undefined)	.	-3%[10.9 µM]	.
COc1c(-c2ccccc2)oc2c(ccc3occc32)c1=O	?	-13%	40µM*
CCc1cccc(NC(=O)Cn2c(=O)n(CC3CCC(C(=O)NCCc4ccccc4)CC3)c(=O)c3ccccc32)c1 (centres undefined)	.	-17%[10.9 µM]	.
SMILES	TSHR agonist	Peg3 imprint	HEK293 cAMP ctrl
CC(C)CSc1nc2c(c(=O)[nH]c(=O)n2C)n1CCc1ccccc1	?	-4%	?
O=C(O)c1ccc(Cl)c(S(=O)(=O)Nc2ccccc2)c1	-5%	.	-3%
c1ccc2c(c1)ncn2Cc1nnc2sc(-c3ccc4c(c3)OCO4)nn12	?	-21%	?
C=CCOc1ccccc1/C=N/O	?	-65%	25µM*
CCC(=O)OCc1cc(=O)n2nc(C3CC3)sc2n1	.	-6%[10.9 µM]	.
CCOC(=O)c1oc2ccccc2c1CSc1nnnn1-c1ccc(C)cc1	?	13%	7.9µM*
Cc1cc(C)n(-c2nc(SCC(=O)NCC3CCCO3)c3c4c(sc3n2)CCCC4)n1 (centres undefined)	?	-12%	25µM*
COc1ncc2nc(C)c(=O)n(-c3ccccc3)c2n1	5%	-3%	9%
Cc1cc2oc(=O)cc(CN3CCCCC3C)c2c(C)c1Cl (centres undefined)	?	-4%	25µM*
